Compound activity deposited in PubChem by National Center for Advancing Translational Sciences (NCATS).
TGFb SMAD3 inh – inhibitors of TGF-b signaling | Potency, µM (highest dose often 46.1 µM), without a hit: at the highest dose activity, negative = inhibition, hits mostly inhibitors | HepG2 CAGA-GFP TGF-b/SMAD3 reporter, GFP fluorescence, 18 h; TGF-beta stimulated, 500 pg/mL final | 1.2% of 410,000 active; further: potency means the concentration at half of the fitted maximal effect; on the % scale 0 is the no-effect control and ±100 the full control effect; nearly all actives have a fitted effect of over 65% in size
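Smad-responsive CAGA-GFP expression was quantified in HEPG2 cells exposed to compounds and 500 pg/mL final TGF-beta for 18 h at 37 degrees C; unstimulated wells defined full inhibition.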
HepG2 viability – HepG2 cytotoxicity, counter-screen for TGF-b inhibitors | HepG2 CAGA-GFP viability, ATP luminescence, 18 h | Potency, µM (top dose mostly 46.1 µM), inactives show at the top dose activity change, negative = cytotoxicity, hits mostly cytotoxic | 0.76% of 410,000 active | AID 588856; further: potency means the concentration at half of the fitted maximal effect
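HepG2 CAGA-GFP cells (1000/well, DMEM with 1% FBS) received compound, then TGF-beta at 500 pg/mL final, and were incubated 18 hours at 37 degrees C. Viability was read by CellTiter-Glo luminescence. Media-only wells were set as complete cell-killing and DMSO as no toxicity.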
TDP1 cell noCPT – qHTS for Inhibitors of human tyrosyl-DNA phosphodiesterase 1 (TDP1): qHTS in cells in absence of CPT; Potency, µM (top dose mostly 46.2 µM), for inactives: at the top dose activity change, negative = growth inhibition, usual class: inhibitors; 15% of 420,000 active; DT40 Tdp1-/- hTDP1 cells, no CPT, ATP luminescence, 48 h; further: potency means the concentration at half of the fitted maximal effect; on the % scale 0 is the no-effect control and ±100 the full control effect; nearly all actives have a fitted effect of over 55% in size
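Seeded 400 DT40-hTDP1 cells/well (vehicle DMSO, no 20 nM CPT); pinned compounds; ≥48 hr at 37 °C; CellTiter-Glo luminescence as viability measure.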
IL1B secr inh – blocks inflammasome-driven IL-1 beta release. THP-1 LPS/ATP IL-1B secretion, AlphaLISA, 16 h; active compounds read low. activity change, % at 57.5 µM. 4.7% of 360,000 active; in the data active means activity change below about -50%; inconclusive means mostly about -30% to -49%; further: on the % scale 0 is the no-effect control and ±100 the full control effect
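THP-1 cells pretreated 1 hr with compounds (up to 57.5 uM final), then stimulated with LPS (250 ng/mL final) plus ATP (1.25 mM final); secreted IL-1B measured by AlphaLISA after 16 hr, decreased signal indicating inhibition.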
TDP1 cell CPT – DT40-hTDP1 cell growth loss with CPT; chicken DT40 Tdp1-/-;hTDP1 cells + 20 nM CPT, ATP luminescence, 48 h; 12% of 420,000 active; Potency, µM (top dose mostly 46.2 µM), inactives show at the highest dose activity change, negative = growth inhibition, usual class: inhibitors; further: potency means the concentration at half of the fitted maximal effect; on the % scale 0 is the no-effect control and ±100 the full control effect; nearly all actives have a fitted effect of over 55% in size
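Chicken DT40 Tdp1-/- cells complemented with human TDP1, 400 cells/well, exposed to compounds plus 20 nM camptothecin for at least 48 h at 37 C; viability read as ATP content by CellTiter-Glo luminescence.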
TDP1 block – TDP1 (human) enzyme inhibition. recombinant TDP1, AlphaScreen DNA substrate cleavage. Potency, µM (series often up to 130 µM), inactives show top-dose activity change, negative = inhibition, usual class: inhibitors. 0.28% of 350,000 active; further: potency means the concentration at half of the fitted maximal effect; on the % scale 0 is the no-effect control and ±100 the full control effect; nearly all actives have a fitted effect of over 40% in size
Target sequence (Q9NUW8 whole entry, looked up): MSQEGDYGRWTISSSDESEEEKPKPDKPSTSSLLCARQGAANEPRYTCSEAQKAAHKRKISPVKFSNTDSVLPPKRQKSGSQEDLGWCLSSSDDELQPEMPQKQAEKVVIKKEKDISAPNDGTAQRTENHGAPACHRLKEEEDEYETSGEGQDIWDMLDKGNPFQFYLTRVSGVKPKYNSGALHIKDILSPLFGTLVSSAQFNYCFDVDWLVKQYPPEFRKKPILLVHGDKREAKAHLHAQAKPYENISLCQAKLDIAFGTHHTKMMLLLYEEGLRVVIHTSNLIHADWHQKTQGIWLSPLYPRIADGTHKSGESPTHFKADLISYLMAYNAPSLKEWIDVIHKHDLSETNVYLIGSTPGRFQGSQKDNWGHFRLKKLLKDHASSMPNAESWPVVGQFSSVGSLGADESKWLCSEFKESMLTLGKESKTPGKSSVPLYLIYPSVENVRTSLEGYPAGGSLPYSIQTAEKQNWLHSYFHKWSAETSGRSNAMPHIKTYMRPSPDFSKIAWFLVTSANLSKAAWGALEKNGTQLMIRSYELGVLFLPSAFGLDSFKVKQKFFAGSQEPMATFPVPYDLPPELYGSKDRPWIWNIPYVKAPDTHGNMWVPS
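Recombinant E. coli-expressed Tdp1 (1 nM) preincubated with compound 15 min at RT, then 5'-biotin/3'-phosphotyrosine-FITC DNA substrate (15 nM) added for 5 min. AlphaScreen beads (10 ug/ml) added, 10 min RT; tyrosine-FITC cleavage read as signal loss.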
* marks the source's active call; other numbers are inactive results; ? = inconclusive; / = not tested or not shown; [ ] = remark or other dose. Rows were chosen to be rich in hits. Some 19% of all compounds tested hit in one or more screens of this group. Unless noted, the call rests on the fitted dose curve; in most records, active means well fitted curve in the direction sought with a large enough effect; inconclusive means small, poorly fitted or top-dose-only effect, or another doubt; inactive means no such curve, though single readings can be large; an effect the other way counts as inactive or inconclusive.

SMILES	TGFb SMAD3 inh	HepG2 viability	TDP1 cell noCPT	IL1B secr inh	TDP1 cell CPT	TDP1 block
CN(CC(=O)N1CCN(c2cccc(Cl)c2)CC1)S(=O)(=O)c1cccs1	-17%	-13%	16µM*	?	?	0%
CCc1ccc2nc(NC(=O)c3cc(C)on3)sc2c1	-20%	-38%	8.2µM*	1	9.2µM*	4%
Cc1occc1C(=O)N(C)CC1CCCN(CCc2ccc(Cl)cc2)C1 (stereo not given)	-2%	-23%	21µM*	-22	?	/
COc1ccc(CN2CCC3(CCC(CNC(=O)c4ccnn4C)O3)CC2)c(C)c1C (stereo not given)	/	/	?	/	-29%	/
O=C(Nc1ccc2oc(-c3ccc(Br)cc3)nc2c1)c1cc2ccccc2o1	-3%	-23%	10µM*	/	?	4%[12.3 µM]
O=[N+]([O-])c1cc(NS(=O)(=O)c2ccc(Cl)nc2)ccc1Cl	?	-48%	16µM*	-2	?	1%
O=C(NCc1ccccc1)c1csc2c1CCCCC2	-5%	-20%	-14%	-15	-13%	-2%
COC(=O)CCC(=O)Nc1ccc(S(=O)(=O)Nc2nc(C)cc(C)n2)cc1	-14%	-1%	1%	0	-16%	/
N#C/C(=C/c1ccc(CNC(=O)C(=O)Nc2cc(Cl)cc(Cl)c2)o1)C(=O)NCc1cccnc1	0%	8%	?	10	?	-2%
O=C(CSC1=Nc2ccccc2N=C(c2ccc(F)cc2)C1)Nc1ccc(Cl)cc1	4%	10%	26µM*	/	21µM*	2%
COc1ccc(-c2cc(C(=O)NCCN3CCOCC3)no2)cc1OC	3%	-5%	-4%	-11	7%	-3%
O=C(CN1C(=O)/C(=C/c2ccco2)SC1=S)NC1CCS(=O)(=O)C1 (stereo not given)	7%	14%	5%	-16	-14%	/
O=C(CCc1nc2ccccc2c(=O)[nH]1)Nc1nnc(SCc2ccccc2F)s1	-26%	-2%	16µM*	27	13µM*	-6%
Cn1c(=O)n(C)c2cc(N3CCCCC3)c(NC(=O)Nc3ccc(Br)cc3)cc21	-20%	-26%	?	/	?	2%[12.3 µM]
O=C(COc1ccc([N+](=O)[O-])cc1Cl)N(C1CCCCC1)C1CCS(=O)(=O)C1 (stereo not given)	-7%	-2%	-15%	-3	-19%	-3%
COc1ccc(NS(=O)(=O)c2cc(NC(=O)c3ccco3)ccc2N2CCCCC2)cc1	-12%	-30%	18µM*	0	?	4%
O=C(CN1CCCCC1)NCC(=O)Nc1ccc(F)c(F)c1F	-4%	-12%	-2%	-4	4%	-2%[56.1 µM]
CC(C)c1ccc(N(C(=O)c2snc(C(N)=O)c2N)C(C(=O)NC2CCCC2)c2ccncc2)cc1 (stereo not given)	-1%	-16%	23µM*	41	18µM*	/
CCCCCCCCCCCCCCCCn1cc[n+](Cc2ccccc2)c1C	/	/	/	/	/	2%
CCOC(=O)C1=CN(CC2CCCO2)C=C(C(=O)OCC)C1c1ccccc1C(F)(F)F (stereo not given)	-6%	-2%	18µM*	-11	?	/
C/C(=N\NC(=S)NCCc1ccccc1)c1cccc(Br)c1	-30%	-13%	?	34	?	8%
COc1ccc(CCNS(=O)(=O)c2c(C)nc3sc(C)cn3c2=O)cc1OC	-2%	0%	-4%	/	-12%	5%
CCN(CC)CCC(=O)Nc1cccc2c1C(=O)c1ccccc1C2=O	?	-82%	10µM*	/	12µM*	8%
CCOc1ccc(N(CC)C(=O)Cn2cnc3sc(C)c(S(=O)(=O)N4CCN(c5ncccn5)CC4)c3c2=O)cc1	-10%	-2%	9.2µM*	/	13µM*	-2%
CN(C(=S)NC(=O)Cc1ccccc1)c1ccccc1	?	-55%	?	-60*	?	-5%
SMILES	TGFb SMAD3 inh	HepG2 viability	TDP1 cell noCPT	IL1B secr inh	TDP1 cell CPT	TDP1 block
CCCCn1c(/C=C/c2ccco2)nc2ccccc21	-13%	5%	?	0	18µM*	0%
Cn1cccc1-c1nc2ccc([N+](=O)[O-])cc2[nH]1	-25%	-18%	?	-16	-1%	/
Cc1nc2ccccn2c1C(=O)NNS(=O)(=O)c1ccc(C(C)(C)C)cc1	10%	0%	6.5µM*	2	8.2µM*	1%
COc1ccc(NC(=O)CSc2nnc(C3CCCCC3)n2N)c(OC)c1	-3%	-5%	12%	23	-3%	1%
CS(=O)(=O)N(Cc1ccccc1)c1ccc(C(=O)Nc2cccc(Cl)c2)cc1	16µM*	11µM*	15µM*	/	?	-6%[12.3 µM]
CCCOC(=O)c1ccc(Nc2c(C(=O)OCC)cnc3c(C)cc(Cl)cc23)cc1	-18%	-2%	-27%	/	-4%	-1%[12.3 µM]
CCN(C(=O)COC(=O)/C=C/c1ccc(Cl)c(Cl)c1)c1c(N)n(Cc2ccccc2)c(=O)[nH]c1=O	1%	-1%	2.1µM*	17	3.7µM*	/
CCc1c(C(=O)N/N=C/c2ccc(OCc3ccc(F)cc3)c(OC)c2)nnn1-c1nonc1N	-4%	-5%	5.8µM*	18	23µM*	0%
COc1ccc(Cn2c(CNS(=O)(=O)c3ccc4c(c3)CCCC4)nc3cccnc32)cc1	?	-20%	?	/	?	10%
O=C(Cn1c(-c2cccs2)cc2ccccc21)N1CCN(c2ccc(F)cc2)CC1	-10%	-4%	?	/	?	1%
Cc1cc(C)cc(NC(=O)N2CCN(C(=O)c3nsc4ccccc34)CC2)c1	-21%	-3%	?	/	?	-3%
